Test results published in the OligoGym collection.

molecular target: CPD; test: pooled miR-30 sensor sort-seq; sequence = guide strand; settings: shRNA
Note: reference of the scale not given here.

Sequence | sensor-assay potency score (higher = more potent)
TATTCTTGCAAGGTCTACCTTG | -0.366
ATAGGTGACACTATAATCCTTC | 0.621
TAGCAGTTGATACAGCCTCTGT | -1.16
TTTTGCTTGGTACTTATGCTGG | -0.405
TTTGTTTGTAAATAGTTCCAGT | 0.147
TTGCGTAGGATCTGTGATCTGA | 1.11
TTGATTGAGCAGATGCACCAAA | -0.419
TTTCACTCCAATGTGAACCTTT | 0.41
TTGTTTGTACCTTTATTCCTTC | -0.441
TTTGTAAGTAGTCACTGGGTGA | -0.0209
TTGACAGTCACATTCTTGGTAA | -0.225
TTAGGTATAGCAACTGTGCTAG | 0.733
TTGAAGTACAGTCTTTCTCTTG | -0.337
TAGTGTTATGAACCAAATCTGT | -0.534
TATTTGTGAAGTCTGTATCCAA | 0.0284
TTAGTGATCTTCGATTCTGTTC | -0.307
TTCAACAGCAGTTCTCTTCCAA | 0.56
TTGTAAATAGTTCCAGTCCTGC | -0.512
TTGGAACACAGCATCATCTGGT | 0.644
TTAGGATACATATTCTTGCAAG | -0.612
TTCATTAGGATACATATTCTTG | -0.698
TTTGTTGGAACACAGCATCATC | -1.01
TTGATTCATTGTTTGAATCTGT | 0.522
TTACACTTATTGAATCTCCTTC | 0.411
